Compounds without any hit were thinned out: in the full panel of roughly 83,000, 20% have a hit.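 Note: values are percent growth. 100 is the growth of untreated cells, values between 100 and 0 indicate rising inhibition; between -100 and 0 indicates cell death.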 The source made the active and inactive calls. Rule for the calls: active = growth percent below 10; inactive = the rest.
Legend:
Test in all cases: NCI-60 one-dose screen, 48 h (100 = growth as untreated, 0 = no growth, -100 = all killed)
Details in all cases: 10 µM unless noted
T-47D breast = test system: T-47D breast
BT-549 breast = test system: BT-549 breast
MDA-MB-435 melanoma = test system: MDA-MB-435 melanoma
SW-620 colon = test system: SW-620 colon
MCF7 breast = test system: MCF7 breast
HCT-116 colon = test system: HCT-116 colon
HCC-2998 colon = test system: HCC-2998 colon
KM12 colon = test system: KM12 colon

Measured: growth

CC1CN(/N=C/c2ccc([N+](=O)[O-])o2)C(=N)O1 (stereo not drawn)
inactive: T-47D breast 117% | BT-549 breast 117% | MDA-MB-435 melanoma 100% | SW-620 colon 98.2% | MCF7 breast 84.8% | HCT-116 colon 95.6% | HCC-2998 colon 98.3%

CCN(Cc1cccc(S(=O)(=O)[O-])c1)c1ccc(C(=C2C=CC(=[N+](CC)Cc3cccc(S(=O)(=O)O)c3)C=C2)c2ccccc2S(=O)(=O)O)cc1
inactive: T-47D breast 90.3% | BT-549 breast 104% | MDA-MB-435 melanoma 94.2% | SW-620 colon 103% | MCF7 breast 90.2% | HCT-116 colon 95.1% | HCC-2998 colon 97.8% | KM12 colon 94.4%

O=c1c2ccccc2c2nccn2c2cc(Cl)ccc12
inactive: T-47D breast 84.6% | BT-549 breast 89% | MDA-MB-435 melanoma 94.5% | SW-620 colon 80.7% | MCF7 breast 122% | HCT-116 colon 76.4% | HCC-2998 colon 67.3% | KM12 colon 150%

Cc1ccc2c(c1)C(=O)/C(=C\Nc1ccc(C(N)=O)cc1)C(O)O2 (stereo not drawn)
inactive: T-47D breast 73.9% | BT-549 breast 82.4% | MDA-MB-435 melanoma 98.4% | SW-620 colon 93.2% | MCF7 breast 96.6% | HCT-116 colon 93.5% | HCC-2998 colon 134% | KM12 colon 88.2%

COc1cccc(CCN2C(=O)CCC3=C2CCC3=O)c1
inactive: T-47D breast 102% | BT-549 breast 101% | MDA-MB-435 melanoma 107% | SW-620 colon 119% | MCF7 breast 103% | HCT-116 colon 97.7% | HCC-2998 colon 104%

N#CC1c2ccccc2C=CN1C(=O)N(c1ccccc1)c1ccccc1 (stereo not drawn)
active: T-47D breast -1.33%
inactive: BT-549 breast 74.1% | MDA-MB-435 melanoma 58.7% | SW-620 colon 21.8% | MCF7 breast 49.9% | HCT-116 colon 26.5% | HCC-2998 colon 96.8% | KM12 colon 102%

Cc1n(Cc2ccc3ccccc3c2)cc[n+]1Cc1ccc2ccccc2c1
inactive: SW-620 colon 18.7%
active: T-47D breast 0.847% | BT-549 breast -13.6% | MDA-MB-435 melanoma -14.6% | MCF7 breast 7.52% | HCT-116 colon 6.14% | HCC-2998 colon 7.45% | KM12 colon -9.94%

CCCCCCCCCCCCCCCCCC1=NC(C)(CO)CO1 (stereo not drawn)
inactive: T-47D breast 87.7% | BT-549 breast 92.9% | MDA-MB-435 melanoma 103% | SW-620 colon 108% | MCF7 breast 121% | HCT-116 colon 105% | HCC-2998 colon 98.3% | KM12 colon 102%

Cc1cc(C)c(C(=O)c2cccs2)c(C)c1
inactive: T-47D breast 102% | BT-549 breast 109% | MDA-MB-435 melanoma 122% | SW-620 colon 107% | MCF7 breast 99% | HCT-116 colon 101% | HCC-2998 colon 106%

O=C(COc1cccc(/C=C2\Cc3ccccc3C2=O)c1)c1ccc(Cl)cc1
inactive: T-47D breast 80% | BT-549 breast 99.4% | MDA-MB-435 melanoma 114% | SW-620 colon 97.2% | MCF7 breast 78% | HCT-116 colon 100% | HCC-2998 colon 102% | KM12 colon 105%

C=C1CCC2C(C)(COC(=O)CC)C(OC(=O)CC)CCC2(C)C1C/C=C1/C(=O)OCC1OC(=O)CC (stereo not drawn)
active: T-47D breast -51.9% | MDA-MB-435 melanoma 2.16% | SW-620 colon -62.2% | MCF7 breast -35.1% | HCT-116 colon -100% | HCC-2998 colon -65.8% | KM12 colon 3.97%
inactive: BT-549 breast 83.6%

COc1ccc2c(c1)[n+](=O)c(C(=O)/C=C/c1cc(OC)c(OC)c(OC)c1)c(C)n2[O-]
inactive: T-47D breast 60.1% | BT-549 breast 28.8% | MDA-MB-435 melanoma 69.5% | SW-620 colon 72.4% | MCF7 breast 45.6% | HCT-116 colon 50.3% | HCC-2998 colon 98.1% | KM12 colon 88.6%

O=C1CSC(c2ccccc2Cl)N1c1nnc(Cn2nnc3ccccc32)o1 (stereo not drawn)
inactive: T-47D breast 50.5% | BT-549 breast 98.9% | MDA-MB-435 melanoma 93.4% | SW-620 colon 93.2% | MCF7 breast 86.8% | HCT-116 colon 60.1% | HCC-2998 colon 86.4% | KM12 colon 77.1%

O=C(C(=O)N1CCOCC1)c1cn(CCCn2cc(C(=O)C(=O)N3CCOCC3)c3ccccc32)c2ccccc12
inactive: T-47D breast 94.7% | BT-549 breast 104% | MDA-MB-435 melanoma 111% | SW-620 colon 115% | MCF7 breast 95.4% | HCT-116 colon 98.4% | HCC-2998 colon 108% | KM12 colon 110%

c1ccc2nc(Cn3c[n+](Cc4ccc5ccccc5n4)c4ccccc43)ccc2c1
inactive: T-47D breast 10.6% | SW-620 colon 45.3% | MCF7 breast 22.9% | HCT-116 colon 18.1% | HCC-2998 colon 32.9% | KM12 colon 21.9%
active: BT-549 breast 8.39% | MDA-MB-435 melanoma 9.62%

C[C@@H]1[C@H]2[C@H](C=C3[C@@H]4CC[C@H]5Cc6nc7c(nc6C[C@]5(C)[C@H]4C[C@@H](O)[C@@]32C)C[C@@H]2CC[C@H]3C4=C[C@@H]5O[C@@]6(CC[C@](C)(CO)O6)[C@@H](C)[C@@]5(O)[C@@]4(C)[C@H](O)C[C@@H]3[C@@]2(C)C7)O[C@]12CCC(C)(C)O2
inactive: MDA-MB-435 melanoma 51.8% | MCF7 breast 15.5% | HCC-2998 colon 66.5% | KM12 colon 28.7%
active: T-47D breast 7.03% | BT-549 breast 3.41% | SW-620 colon 8.02% | HCT-116 colon 9.68%

COc1cccc(C2=NN(C(C)=O)C(c3cc(OC)c(OC)c(OC)c3)C2)c1 (stereo not drawn)
active: BT-549 breast 7.16% | MDA-MB-435 melanoma -28.2% | MCF7 breast 3.81%
inactive: T-47D breast 35.2% | SW-620 colon 17.3% | HCT-116 colon 26.9% | HCC-2998 colon 15.7% | KM12 colon 35.9%

O=C(c1ccccc1)C(CN1CCCCC1)c1ccccc1 (stereo not drawn)
inactive: T-47D breast 34.9% | BT-549 breast 83.8% | MDA-MB-435 melanoma 23.9% | HCC-2998 colon 89% | KM12 colon 14.4%
active: SW-620 colon -82.6% | MCF7 breast 0.432% | HCT-116 colon -100%

COc1cc(OC)c2c(c1Cl)O[C@]1(C2=O)C(OCc2ccccc2)=CC(=O)C[C@H]1C
inactive: BT-549 breast 24.2% | SW-620 colon 19.8% | MCF7 breast 12.7%
active: T-47D breast 8.09% | MDA-MB-435 melanoma -44.5% | HCT-116 colon 7.75% | HCC-2998 colon -5.11% | KM12 colon 7.93%

CC(=O)N1N=C(c2ccc3c(c2)OCO3)CC1c1c(C)nn(-c2ccccc2)c1N(C)Cc1ccccc1 (stereo not drawn)
inactive: T-47D breast 58.6% | BT-549 breast 85.2% | MDA-MB-435 melanoma 90.7% | SW-620 colon 85.9% | MCF7 breast 66.1% | HCT-116 colon 57.3% | HCC-2998 colon 97.2% | KM12 colon 83.6%

CCOc1cc(/C=C/C(=O)C(C(=O)/C=C/c2ccc(OC(=O)CNc3nc4ccccc4[nH]3)c(OCC)c2)C(=O)CNc2nc3ccccc3[nH]2)ccc1OC(=O)CNc1nc2ccccc2[nH]1
active: BT-549 breast -31.3% | MDA-MB-435 melanoma -37.6% | SW-620 colon -71.4% | MCF7 breast 0.893% | HCT-116 colon -61.3% | HCC-2998 colon -41.5% | KM12 colon -70.8%
inactive: T-47D breast 37.3%

CCN(CC)CCSc1ncnc2c1cnn2-c1ccc(S(N)(=O)=O)cc1
inactive: T-47D breast 102% | BT-549 breast 100% | MDA-MB-435 melanoma 76.2% | SW-620 colon 73.5% | MCF7 breast 83.1% | HCT-116 colon 70.6% | HCC-2998 colon 97.8% | KM12 colon 106%

CCOC(=O)CCN(c1c(Cl)ssc1=O)C(C)C
inactive: T-47D breast 112% | BT-549 breast 95.7% | MDA-MB-435 melanoma 107% | SW-620 colon 99.3% | MCF7 breast 89.7% | HCT-116 colon 93.4% | HCC-2998 colon 115% | KM12 colon 113%

NS(=O)(=O)c1ccc(-n2ncc3c(N/N=C/c4ccccc4)ncnc32)cc1
inactive: T-47D breast 94.6% | BT-549 breast 113% | MDA-MB-435 melanoma 88.4% | SW-620 colon 94.6% | MCF7 breast 91% | HCT-116 colon 83.2% | HCC-2998 colon 74.7% | KM12 colon 102%

COc1ccc(C2=NN(C(C)=O)C(c3c(C)nn(-c4ccccc4)c3N3CCOCC3)C2)cc1 (stereo not drawn)
inactive: T-47D breast 93.3% | BT-549 breast 77% | MDA-MB-435 melanoma 97.2% | SW-620 colon 96.6% | MCF7 breast 91.7% | HCT-116 colon 82.3% | HCC-2998 colon 102% | KM12 colon 100%

COc1cnc2c(c1)C(=O)c1c-2n(CCCNC(C)C)c(=O)c2cc(F)ccc12
active: T-47D breast -11.5% | BT-549 breast -17.9% | MDA-MB-435 melanoma -6.52% | SW-620 colon -8.49% | MCF7 breast -3% | HCT-116 colon -76.5% | HCC-2998 colon -49.8% | KM12 colon -17.7%

COc1cc(/C=C/C(=O)c2c(C)n([O-])c3ccccc3[n+]2=O)cc(OC)c1OC
inactive: T-47D breast 34.9% | BT-549 breast 27.3% | MDA-MB-435 melanoma 46.3% | SW-620 colon 43.7% | MCF7 breast 20.8% | HCT-116 colon 30.6% | HCC-2998 colon 60.5% | KM12 colon 61.2%
